# Assay results from PubChem BioAssay AID1159580 (chemical genetic matrix, 2015).
# “And” between values parts separate entries of the source, which are not always exact repeats. Identical values can stand only once. Screen size: about 5,500 compounds; about 2,000 (36%) were called active. About 18% were inconclusive and are not listed. This is one part of the list. Values without a mark were called inactive. Cut-off read from the data, not from the text of the source: active = normalized growth mostly below about 0.91 (no sharp cut-off); inconclusive = no clear call, values can overlap the other calls; inactive = mostly above about 0.92.
# Test: chemical genetic growth profiling, strain panel (AID 1159580);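 note: tested at 20 µM; growth read once vehicle control cultures reached saturation at 30 °C; 1 = growth at the plate median or of vehicle wells; lower values mean less growth of the strain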
# Details: S. cerevisiae deletion strains, growth OD
smiles,measurement,setting,value
CO/N=C(\C(=O)N[C@@H]1C(=O)N2C(C(=O)O)=C(CSc3nc(=O)c(O)nn3C)CS[C@H]12)c1csc(N)n1,normalized growth,"locus YAL021C, strain ccr4, active compounds read low",0.982
same,normalized growth,"locus YAL026C, strain drs2, active compounds read low",0.974
same,normalized growth,"locus YAL030W, strain snc1, active compounds read low",0.984
same,normalized growth,"locus YBL061C, strain skt5, active compounds read low",0.966
same,normalized growth,"locus YBR009C, strain hhf1, active compounds read low",0.985
same,normalized growth,"locus YBR021W, strain FUR4, active compounds read low",1.03
same,normalized growth,"locus YBR023C, strain chs3, active compounds read low",0.979
same,normalized growth,"locus YBR171W, strain sec66, active compounds read low",0.96
same,normalized growth,"locus YBR229C, strain ROT2, active compounds read low",0.999
same,normalized growth,"locus YBR231C, strain swc5, active compounds read low",0.975
same,normalized growth,"locus YBR279W, strain paf1, active compounds read low",0.959
same,normalized growth,"locus YCL011C, strain gbp2, active compounds read low",0.958
same,normalized growth,"locus YCL016C, strain dcc1, active compounds read low",0.976
same,normalized growth,"locus YCL029C, strain bik1, active compounds read low",0.986
same,normalized growth,"locus YCL061C, strain MRC1, active compounds read low",0.969
same,normalized growth,"locus YCL069W, strain vba3, active compounds read low",0.986
same,normalized growth,"locus YCR088W, strain abp1, active compounds read low",0.962
same,normalized growth,"locus YDL005C, strain med2, active compounds read low",0.984
same,normalized growth,"locus YDL035C, strain GPR1, active compounds read low",0.982
same,normalized growth,"locus YDL040C, strain nat1, active compounds read low",0.973
same,normalized growth,"locus YDL074C, strain BRE1, active compounds read low",1.03
same,normalized growth,"locus YDL101C, strain DUN1, active compounds read low",0.996
same,normalized growth,"locus YDL134C, strain PPH21, active compounds read low",1
same,normalized growth,"locus YDL185W, strain tfp1, active compounds read low",0.946
same,normalized growth,"locus YDL192W, strain arf1, active compounds read low",0.984
same,normalized growth,"locus YDR001C, strain nth1, active compounds read low",0.959
same,normalized growth,"locus YDR069C, strain doa4, active compounds read low",1
same,normalized growth,"locus YDR101C, strain arx1, active compounds read low",1.02
same,normalized growth,"locus YDR137W, strain rgp1, active compounds read low",0.968
same,normalized growth,"locus YDR159W, strain sac3, active compounds read low",0.921
same,normalized growth,"locus YDR162C, strain NBP2, active compounds read low",0.97
same,normalized growth,"locus YDR195W, strain ref2",1.01
same,normalized growth,"locus YDR297W, strain sur2, active compounds read low",0.98
same,normalized growth,"locus YDR318W, strain mcm21, active compounds read low",0.982
same,normalized growth,"locus YDR334W, strain swr1, active compounds read low",0.931
same,normalized growth,"locus YDR335W, strain msn5, active compounds read low",0.966
same,normalized growth,"locus YDR388W, active compounds read low",0.981
same,normalized growth,"locus YDR392W, strain spt3, active compounds read low",0.968
same,normalized growth,"locus YDR502C, strain sam2, active compounds read low",1.01
same,normalized growth,"locus YEL003W, strain gim4, active compounds read low",0.972
same,normalized growth,"locus YEL037C, strain rad23, active compounds read low",0.969
same,normalized growth,"locus YEL061C, strain CIN8 (second series), active compounds read low",0.947
same,normalized growth,"locus YEL061C, strain CIN8, active compounds read low",1
same,normalized growth,"locus YER015W, strain faa2, active compounds read low",0.977
same,normalized growth,"locus YER016W, strain bim1, active compounds read low",0.976
same,normalized growth,"locus YER110C, active compounds read low",0.974
same,normalized growth,"locus YER111C, strain swi4, active compounds read low",0.979
same,normalized growth,"locus YER155C, strain BEM2 (second series), active compounds read low",0.959
same,normalized growth,"locus YER155C, strain BEM2, active compounds read low",1.01
same,normalized growth,"locus YER167W, strain BCK2, active compounds read low",0.988
same,normalized growth,"locus YFR010W, strain ubp6, active compounds read low",0.959
same,normalized growth,"locus YGL078C, strain dbp3, active compounds read low",0.992
same,normalized growth,"locus YGL086W, strain mad1, active compounds read low",1.03
same,normalized growth,"locus YGL167C, strain pmr1, active compounds read low",0.956
same,normalized growth,"locus YGL173C, strain kem1, active compounds read low",0.975
same,normalized growth,"locus YGL227W, strain vid30, active compounds read low",0.977
same,normalized growth,"locus YGL240W, strain doc1, active compounds read low",0.975
same,normalized growth,"locus YGL248W, strain PDE1, active compounds read low",1
same,normalized growth,"locus YGL253W, strain hxk2, active compounds read low",0.981
same,normalized growth,"locus YGR135W, strain pre9, active compounds read low",0.948
same,normalized growth,"locus YGR252W, strain gcn5, active compounds read low",1.02
same,normalized growth,"locus YHR013C, strain ard1, active compounds read low",1.2 [resistant] (active)
same,normalized growth,"locus YHR027C, strain rpn1, active compounds read low",0.978
same,normalized growth,"locus YHR030C, strain SLT2, active compounds read low",0.988 and 1.01
same,normalized growth,"locus YHR079C, strain IRE1 (second series), active compounds read low",0.966
same,normalized growth,"locus YHR079C, strain IRE1, active compounds read low",1.01
same,normalized growth,"locus YHR094C, strain hxt1, active compounds read low",0.976
same,normalized growth,"locus YHR129C, strain ARP1, active compounds read low",0.992
same,normalized growth,"locus YHR142W, strain chs7, active compounds read low",0.982
same,normalized growth,"locus YHR200W, strain rpn10, active compounds read low",0.984
same,normalized growth,"locus YIL066C, strain RNR3, active compounds read low",1.02
same,normalized growth,"locus YIL073C, strain SPO22, active compounds read low",0.941
same,normalized growth,"locus YIL125W, strain kgd1, active compounds read low",0.985
same,normalized growth,"locus YIR030C, strain dcg1, active compounds read low",0.961
same,normalized growth,"locus YJL092W, strain hpr5, active compounds read low",0.975
same,normalized growth,"locus YJL095W, strain BCK1 (second series), active compounds read low",0.966
same,normalized growth,"locus YJL095W, strain BCK1, active compounds read low",1.02 and 0.999
same,normalized growth,"locus YJL115W, strain asf1, active compounds read low",0.952
same,normalized growth,"locus YJL129C, strain trk1, active compounds read low",0.958
same,normalized growth,"locus YJL134W, strain LCB3, active compounds read low",0.993
same,normalized growth,"locus YJL154C, strain vps35, active compounds read low",0.954
same,normalized growth,"locus YJL164C, strain tpk1, active compounds read low",0.992
same,normalized growth,"locus YJL166W, strain qcr8, active compounds read low",0.981
same,normalized growth,"locus YJL168C, strain set2, active compounds read low",0.998
same,normalized growth,"locus YJL187C, strain SWE1 (second series), active compounds read low",1.01
same,normalized growth,"locus YJR043C, strain POL32, active compounds read low",1.03
same,normalized growth,"locus YJR066W, strain TOR1, active compounds read low",0.965
same,normalized growth,"locus YJR075W, strain HOC1, active compounds read low",0.994
same,normalized growth,"locus YKL009W, strain mrt4, active compounds read low",0.974
same,normalized growth,"locus YKL068W, active compounds read low",0.974
same,normalized growth,"locus YKL085W, strain MDH1 (second series), active compounds read low",0.984
same,normalized growth,"locus YKL085W, strain MDH1, active compounds read low",0.984
same,normalized growth,"locus YKL160W, strain elf1, active compounds read low",0.968
same,normalized growth,"locus YKL190W, strain CNB1, active compounds read low",0.992
same,normalized growth,"locus YKR001C, strain vps1, active compounds read low",0.993
same,normalized growth,"locus YKR026C, strain gcn3, active compounds read low",0.974
same,normalized growth,"locus YKR091W, strain srl3, active compounds read low",0.982
same,normalized growth,"locus YLL001W, strain dnm1, active compounds read low",0.965
same,normalized growth,"locus YLL026W, active compounds read low",0.986
same,normalized growth,"locus YLL041C, strain sdh2, active compounds read low",0.949
same,normalized growth,"locus YLR027C, strain aat2, active compounds read low",0.971
same,normalized growth,"locus YLR039C, strain RIC1, active compounds read low",0.988
same,normalized growth,"locus YLR058C, strain SHM2, active compounds read low",0.994
same,normalized growth,"locus YLR102C, strain apc9, active compounds read low",0.985
same,normalized growth,"locus YLR113W, strain HOG1, active compounds read low",1.04
same,normalized growth,"locus YLR221C, strain rsa3, active compounds read low",0.969
same,normalized growth,"locus YLR258W, strain gsy2, active compounds read low",0.957
same,normalized growth,"locus YLR262C, strain YPT6 (second series), active compounds read low",0.947
same,normalized growth,"locus YLR262C, strain YPT6, active compounds read low",0.982
same,normalized growth,"locus YLR268W, strain sec22, active compounds read low",0.992
same,normalized growth,"locus YLR320W, strain mms22, active compounds read low",0.97
same,normalized growth,"locus YLR330W, strain CHS5, active compounds read low",0.983
same,normalized growth,"locus YLR342W, strain FKS1 (second series), active compounds read low",0.985
same,normalized growth,"locus YLR342W, strain FKS1, active compounds read low",0.983
same,normalized growth,"locus YLR357W, strain rsc2, active compounds read low",0.893
same,normalized growth,"locus YLR370C, strain arc18, active compounds read low",0.971
same,normalized growth,"locus YLR371W, strain rom2, active compounds read low",0.979
same,normalized growth,"locus YLR384C, strain iki3, active compounds read low",0.967
same,normalized growth,"locus YLR418C, strain cdc73, active compounds read low",0.994
same,normalized growth,"locus YML016C, strain PPZ1, active compounds read low",0.996
same,normalized growth,"locus YML032C, strain rad52, active compounds read low",1.02
same,normalized growth,"locus YML120C, strain ndi1, active compounds read low",0.986
same,normalized growth,"locus YML124C, strain tub3, active compounds read low",0.989
same,normalized growth,"locus YMR058W, strain fet3, active compounds read low",0.969
same,normalized growth,"locus YMR078C, strain ctf18, active compounds read low",0.964
same,normalized growth,"locus YMR125W, strain sto1, active compounds read low",0.958
same,normalized growth,"locus YMR129W, active compounds read low",0.996
same,normalized growth,"locus YMR205C, strain PFK2, active compounds read low",0.968
same,normalized growth,"locus YMR223W, strain ubp8, active compounds read low",0.96
same,normalized growth,"locus YMR231W, strain pep5, active compounds read low",0.977
same,normalized growth,"locus YMR263W, strain SAP30, active compounds read low",1.01
same,normalized growth,"locus YMR307W, strain GAS1, active compounds read low",0.981
same,normalized growth,"locus YNL067W, strain RPL9B, active compounds read low",1.02
same,normalized growth,"locus YNL071W, strain lat1, active compounds read low",0.956
same,normalized growth,"locus YNL183C, strain NPR1, active compounds read low",0.96
same,normalized growth,"locus YNL209W, strain ssb2, active compounds read low",0.961
same,normalized growth,"locus YNL233W, strain BNI4, active compounds read low",1.03
same,normalized growth,"locus YNL248C, strain rpa49, active compounds read low",0.924
same,normalized growth,"locus YNL250W, strain rad50, active compounds read low",0.951
same,normalized growth,"locus YNL271C, strain bni1, active compounds read low",0.992
same,normalized growth,"locus YNL298W, strain CLA4, active compounds read low",0.969
same,normalized growth,"locus YNL307C, strain MCK1, active compounds read low",0.987
same,normalized growth,"locus YNL322C, strain KRE1 (second series), active compounds read low",0.978
same,normalized growth,"locus YNR049C, strain mso1, active compounds read low",0.97
same,normalized growth,"locus YNR052C, strain pop2, active compounds read low",0.986
same,normalized growth,"locus YOL006C, strain TOP1, active compounds read low",1.11
same,normalized growth,"locus YOL012C, strain htz1",0.913
same,normalized growth,"locus YOL147C, strain pex11, active compounds read low",0.972
same,normalized growth,"locus YOR001W, strain rrp6, active compounds read low",0.963
same,normalized growth,"locus YOR061W, strain CKA2, active compounds read low",0.998
same,normalized growth,"locus YOR069W, strain VPS5, active compounds read low",0.988
same,normalized growth,"locus YOR070C, strain gyp1, active compounds read low",0.977
same,normalized growth,"locus YOR080W, strain dia2, active compounds read low",0.971
same,normalized growth,"locus YOR083W, strain WHI5, active compounds read low",0.981
same,normalized growth,"locus YOR106W, strain vam3, active compounds read low",0.933
same,normalized growth,"locus YOR136W, strain idh2, active compounds read low",0.994
same,normalized growth,"locus YOR144C, strain elg1, active compounds read low",0.993
same,normalized growth,"locus YOR184W, strain ser1, active compounds read low",0.974
same,normalized growth,"locus YOR231W, strain MKK1, active compounds read low",1.04
same,normalized growth,"locus YOR265W, strain rbl2, active compounds read low",0.976
same,normalized growth,"locus YOR270C, strain vph1, active compounds read low",0.947
same,normalized growth,"locus YOR290C, strain snf2, active compounds read low",0.962
same,normalized growth,"locus YOR316C, strain cot1, active compounds read low",0.982
same,normalized growth,"locus YPL051W, strain arl3, active compounds read low",0.964
same,normalized growth,"locus YPL055C, strain LGE1, active compounds read low",1.07
same,normalized growth,"locus YPL078C, strain atp4, active compounds read low",0.991
same,normalized growth,"locus YPL106C, strain sse1, active compounds read low",0.917
same,normalized growth,"locus YPL240C, strain hsp82, active compounds read low",0.975
same,normalized growth,"locus YPL241C, strain CIN2, active compounds read low",0.982
same,normalized growth,"locus YPL256C, strain CLN2, active compounds read low",1.02
same,normalized growth,"locus YPR119W, strain clb2, active compounds read low",0.988
same,normalized growth,"locus YPR141C, strain kar3, active compounds read low",0.995
same,normalized growth,"locus YPR163C, strain tif3, active compounds read low",0.968
same,normalized growth,"locus YPR167C, strain met16, active compounds read low",0.976
same,normalized growth,"strain wtn01, active compounds read low",0.981
